# Reference: PubChem BioAssay (NCI)
# Several values for one entry are separate records, joined by “and”; a condition that tells them apart may be missing. Identical values can stand only once. About 83,000 compounds went through this panel and 20% of them were active in at least one assay; those are over-represented in the sample as a whole.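 Note: values are percent growth. 100 is the growth of untreated cells, values between 100 and 0 indicate rising inhibition; between -100 and 0 indicates cell death.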 Activity calls are given as the source filed them. The calls were made as follows: active = growth percent below 10; inactive = the rest.
# Test system: HL-60(TB) leukemia
# Experiment: NCI-60 one-dose screen, 48 h (100 = growth as untreated, 0 = no growth, -100 = all killed)
# Conditions: 10 µM unless noted
row,SMILES,growth
1,COc1ccc(CNC(=O)[C@H](O)[C@@H](N)Cc2ccccc2)cc1,102% (inactive)
2,Cc1ccc(-c2nc3nc(-c4ccc(F)cc4)nc(N4CCNCC4)c3o2)cc1,-69.1% (active)
3,CN1CCN(Cc2ccc3c(NNC(=O)c4ccccc4)nc4cc(F)ccc4n23)CC1,7.8% (active)
4,CCOC(=O)c1c(C)[nH]c(C)c1C=O,71.4% (inactive)
5,CCN(CC)c1ccc(\C=N/N=C(N)/C(N)=N\N=C/c2ccc(N(CC)CC)cc2)cc1,112% (inactive)
6,COc1cc2ccccc2cc1C(=O)NC(=S)Nc1ccc(-c2nc3ccccc3[nH]2)cc1,106% (inactive)
7,O=C(Nc1ccc(Cl)cc1)Nc1ccccc1CNc1nc(Nc2ccc(OCCN3CCCC3)cc2)ncc1Cl,-45.1% (active)
8,O=C(CCc1ccc(O)cc1)N/N=C/c1cc(Br)ccc1O,-6.29% (active)
9,O=C(O)c1ccc[n+](CC(=O)N2CCN(c3cc4c(cc3F)c(=O)c(C(=O)O)cn4C3CC3)CC2)c1,97.6% (inactive)
10,O=C1C2C3C=CC(O3)C2C(=O)N1Nc1ccccc1 (stereo not given),102% (inactive)
11,Oc1c(Cl)cc(Cl)cc1Sc1cc(Cl)cc(Cl)c1O,28% (inactive) and -16.5% (active) and 52.9% (inactive)
12,O[C@H](c1cc(C(F)(F)F)nc2c(C(F)(F)F)cccc12)[C@@H]1CCCCN1,52.8% (inactive) and 50.7% (inactive)
13,C=CCN(CCOC(=O)c1ccc([N+](=O)[O-])cc1)CCOC(=O)c1ccc([N+](=O)[O-])cc1,88.1% (inactive)
14,Cc1ccc(NC(=O)Cn2cc(CN3CCN(c4ccnc5cc(Cl)ccc45)CC3)nn2)cc1,87% (inactive)
15,O=S(=O)(Nc1ccc(NS(=O)(=O)c2ccccc2)c(Cl)c1)c1ccccc1,78.4% (inactive)
